The results in this text go back to PubChem BioAssay (Tox21).

Test [1] in a line: Human pregnane X receptor (PXR) small molecule agonists, qHTS cell viability counter screen (AID 1346977). Also: nearly all actives have a fitted effect of over 50% in size. Also: potency is read from the fitted curve at half-maximal effect. An outline of the steps:
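PXR-Luc HepG2, 2,000 cells/well, 5% charcoal-stripped FBS; 5hr settle; cpd 24hr, 37C/5% CO2; CellTiter-Fluor at 23hr, read 1hr later (fluorescence).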
(In qHTS, concentration-response curves come from the screen itself.)

The nature of test [2]: Caspase-3/7 induction in HepG2 cells by small molecules, qHTS assay (AID 1346978). Also: nearly all actives have a fitted effect of over 15% in size. The essentials: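 Caspase-3/7 induction was measured by Caspase-Glo 3/7 luminescence (30 min, room temperature) after a 17 hr compound exposure of wild-type HepG2 cells seeded at 2,000 per well and pre-incubated 5 hr.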
A short description of test [3]: Caspase-3/7 induction in CHO-K1 cells by small molecules, qHTS assay (AID 1346980). Also: nearly all actives have a fitted effect of over 15% in size. The essentials: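 Luminescent Caspase-Glo 3/7 read (30min, room temperature) quantified apoptosis induction. Cells were wild-type CHO-K1, treated with compound for 17hr at 37 C and 5% CO2.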
The nature of test [4]: Caspase-3/7 induction in HepG2 cells by small molecules, qHTS cell viability counter screen (AID 1346981). Also: nearly all actives have a fitted effect of over 30% in size. Also: potency is read from the fitted curve at half-maximal effect. An outline of the steps:
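Wild-type HepG2 cells, 2,000/well, settled 5 hr at 37 C, 5% CO2 before compound addition. Viability read by CellTiter-Fluor fluorescence, reagent added after 16 hr compound exposure, then 1 hr at 37C, in the same wells as the caspase read.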

Test [5] has as its target Nuclear receptor subfamily 1 group I member 2 (Homo sapiens) (UniProt O75469). The experiment in a line: Human pregnane X receptor (PXR) small molecule agonists, qHTS assay (AID 1346982). Also: nearly all actives have a fitted effect of over 35% in size. Also: potency is read from the fitted curve at half-maximal effect. The essentials: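 PXR-Luc HepG2 reporter cells (CYP3A4-driven luciferase) in 5% charcoal-stripped FBS medium, plated 5 h before compound addition, then treated 24 h at 37C. Luciferase read by ONE-Glo luminescence after 30 min at room temperature.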

The target of test [6] is Nuclear receptor subfamily 1 group I member 2 (Rattus norvegicus) (UniProt Q9R1A7). The experiment in a line: Rat pregnane X receptor (rPXR) activation by small molecules, qHTS assay (AID 1346983). Also: nearly all actives have a fitted effect of over 20% in size. The conditions noted are these: rPXR luciferase reporter cells, One-Glo luminescence, 24 h; max activation: active compounds read high. An outline of the steps: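 Luminescent readout (One-Glo luciferase, 30 min room temperature) followed 24 hr compound treatment at 37 C of rPXR cells plated 2,000 per well and preincubated 5hr; qHTS format with compounds delivered in DMSO.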

Test [7] addresses Nuclear receptor subfamily 1 group I member 2 (Homo sapiens) (UniProt O75469). Put plainly: CYP3A4 induction through human pregnane X receptor (PXR) by small molecules, qHTS assay (AID 1346984). Also: nearly all actives have a fitted effect of over 40% in size. An outline of the steps:
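DPX-2 HepG2 cells carrying a PXR response element and CYP3A4-promoter luciferase construct, treated with compounds 24 hr at 37C. Then P450-Glo CYP3A4 Luciferin-IPA substrate (3uM final) for 3 hr at 37C, One-Glo added, luminescence read.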

Test [8] shares this target. Put plainly: Human pregnane X receptor (PXR) activation by small molecules, qHTS assay (AID 1346985). Also: nearly all actives have a fitted effect of over 40% in size. An outline of the steps:
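DPX-2 cells (HepG2 co-transfected with a PXR response element and a CYP3A4-promoter luciferase construct) were seeded at 2,000 per well, rested 5 hr at 37C, then exposed to DMSO-dissolved compounds for 24 hr. Activation was read as luciferase luminescence.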

Test [9] concerns the target Cytochrome P450 2D6 (Homo sapiens) (UniProt P10635). Put plainly: Cytochrome P450 Family 2 Subfamily D Member 6 (CYP2D6) small molecule antagonists: luciferase reporter qHTS assay (AID 1671196). Also: nearly all actives have a fitted effect of over 50% in size. Also: potency is read from the fitted curve at half-maximal effect. An outline of the steps:
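Cell-free P450-Glo system: CYP2D6 with proluciferin substrate was pre-incubated with compound for 10 min, then reacted with NADPH regeneration for 1 h at room temperature. Luciferin product was detected after 20 min, and data were reported as relative luminescence units.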
For orientation: A reporter such as luciferase makes a cellular process visible.

Test [10] has as its target Cytochrome P450 2C19 (Homo sapiens) (UniProt P33261). The experiment in a line: Cytochrome P450 Family 2 Subfamily C Member 19 (CYP2C19) small molecule antagonists: luciferase reporter qHTS assay (AID 1671197). Also: nearly all actives have a fitted effect of over 65% in size. Also: potency is read from the fitted curve at half-maximal effect. The essentials: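 P450-Glo CYP2C19 screening system; proluciferin substrate; DMSO compound stocks; 10 min RT preincubation; NADPH regeneration, 1 h at 37C; luciferin detection reagent, 20 min RT; luminescence as RLU.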

Test [11] addresses Cytochrome P450 2C9 (Homo sapiens) (UniProt P11712). Put plainly: Cytochrome P450 Family 2 Subfamily C Member 9 (CYP2C9) small molecule antagonists: luciferase reporter qHTS assay (AID 1671198). Also: nearly all actives have a fitted effect of over 50% in size. Also: potency is read from the fitted curve at half-maximal effect. The essentials:
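Enzyme-substrate mix preincubated with compound 10 min at room temperature; reaction started with NADPH regeneration solution, 1 h 37C. Luminescent luciferin product read after 20 min detection reagent.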

The target of test [12] is Cytochrome P450 1A2 (Homo sapiens) (UniProt P05177). The experiment in a line: Cytochrome P450 Family 1 Subfamily A Member 2 (CYP1A2) small molecule antagonists: luciferase reporter qHTS assay (AID 1671199). Also: nearly all actives have a fitted effect of over 50% in size. Also: potency is read from the fitted curve at half-maximal effect. An outline of the steps: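 P450-Glo CYP1A2 enzyme–proluciferin substrate mix with compound 10 min at room temperature, then NADPH regeneration 1 h at room temperature. Luciferin detection reagent added, luminescence read after 20 min; furafylline positive control.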

Test [13] has as its target Cytochrome P450 3A4 (Homo sapiens) (UniProt P08684). The experiment in a line: Cytochrome P450 Family 3 Subfamily A Member 4 (CYP3A4) small molecule antagonists: luciferase reporter qHTS assay (AID 1671201). The essentials:
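Compounds in DMSO were pin-transferred onto CYP3A4 enzyme-substrate mix and held 10 min at room temperature. NADPH regenerating solution started the reaction for 1 h; luciferin detection reagent stopped it, and luminescence was read after 20 min.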

The nature of test [14]: Caspase-3/7 induction in CHO-K1 cells by small molecules, qHTS cell viability counter screen (AID 1346979). Also: nearly all actives have a fitted effect of over 35% in size. Also: potency is read from the fitted curve at half-maximal effect. The essentials:
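Cells (CHO-K1, wild type) are plated at 1,500 per well and incubated 5hr. Test compounds in DMSO are then pinned in, followed by 16hr at 37C and 5% CO2. Viability is read by CellTiter-Fluor fluorescence after 1hr.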

In test [15] the target is Voltage-gated inwardly rectifying potassium channel KCNH2 (Homo sapiens) (UniProt Q12809). The experiment in a line: Human Ether-a-go-go-Related Gene (hERG) channel small molecule antagonists: fluorescence cell-based qHTS assay (AID 1671200). Also: nearly all actives have a fitted effect of over 50% in size. Also: potency is read from the fitted curve at half-maximal effect. An outline of the steps:
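Channel function was assessed by thallium flux. Cells seeded the previous day and kept at 37 C took up FluxOR II dye over 1 h in the dark at room temperature, then sat another 10 min before stimulation.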

SMILES strings stand for the structures. Values joined by “and” are separate entries in the source; they are usually repeats but may differ in a detail not shown here. Identical values can stand only once. A number with no mark means an inactive call. Results filed as inconclusive are left out. Active and inactive are the calls of the source. Calls follow the shape of the dose curve; as a rule, active = well fitted curve in the direction sought with a large enough effect in the repeat runs; inconclusive = weak or mixed curves; inactive = no such curve, though single readings can be large; an effect the other way counts as inactive or inconclusive.
% is scaled to controls: 0 for no effect and ±100 for the full control effect.

Sequence of Cytochrome P450 1A2 (Homo sapiens) (P05177 whole entry, looked up): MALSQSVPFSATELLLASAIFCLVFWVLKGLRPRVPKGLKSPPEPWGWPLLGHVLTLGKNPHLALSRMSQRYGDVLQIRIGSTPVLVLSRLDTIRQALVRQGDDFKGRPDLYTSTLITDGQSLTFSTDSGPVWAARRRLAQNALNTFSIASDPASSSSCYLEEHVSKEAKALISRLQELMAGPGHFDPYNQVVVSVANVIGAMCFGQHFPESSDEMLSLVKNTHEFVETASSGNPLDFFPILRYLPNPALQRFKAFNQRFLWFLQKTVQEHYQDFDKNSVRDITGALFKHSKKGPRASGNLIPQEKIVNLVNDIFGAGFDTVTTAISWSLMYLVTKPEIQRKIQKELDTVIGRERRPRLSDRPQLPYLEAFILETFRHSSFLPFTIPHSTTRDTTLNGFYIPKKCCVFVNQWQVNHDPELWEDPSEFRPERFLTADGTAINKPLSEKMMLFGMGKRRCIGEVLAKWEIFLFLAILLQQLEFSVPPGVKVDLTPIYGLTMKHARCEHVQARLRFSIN
Sequence of Cytochrome P450 2C9 (Homo sapiens) (P11712 whole entry, looked up): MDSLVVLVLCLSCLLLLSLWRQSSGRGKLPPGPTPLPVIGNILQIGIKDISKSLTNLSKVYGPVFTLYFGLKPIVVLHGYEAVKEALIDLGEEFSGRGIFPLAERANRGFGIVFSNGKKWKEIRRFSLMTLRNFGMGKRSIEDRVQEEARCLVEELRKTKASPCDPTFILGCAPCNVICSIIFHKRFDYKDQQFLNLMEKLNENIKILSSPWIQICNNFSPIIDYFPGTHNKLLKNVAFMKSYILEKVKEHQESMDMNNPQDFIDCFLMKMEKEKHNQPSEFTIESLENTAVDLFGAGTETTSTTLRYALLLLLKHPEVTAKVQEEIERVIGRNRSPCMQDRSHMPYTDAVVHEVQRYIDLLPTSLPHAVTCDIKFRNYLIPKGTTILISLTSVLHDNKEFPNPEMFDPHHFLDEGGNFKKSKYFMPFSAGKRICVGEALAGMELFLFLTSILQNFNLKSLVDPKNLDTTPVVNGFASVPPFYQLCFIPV
Sequence of Nuclear receptor subfamily 1 group I member 2 (Homo sapiens) (O75469 whole entry, looked up): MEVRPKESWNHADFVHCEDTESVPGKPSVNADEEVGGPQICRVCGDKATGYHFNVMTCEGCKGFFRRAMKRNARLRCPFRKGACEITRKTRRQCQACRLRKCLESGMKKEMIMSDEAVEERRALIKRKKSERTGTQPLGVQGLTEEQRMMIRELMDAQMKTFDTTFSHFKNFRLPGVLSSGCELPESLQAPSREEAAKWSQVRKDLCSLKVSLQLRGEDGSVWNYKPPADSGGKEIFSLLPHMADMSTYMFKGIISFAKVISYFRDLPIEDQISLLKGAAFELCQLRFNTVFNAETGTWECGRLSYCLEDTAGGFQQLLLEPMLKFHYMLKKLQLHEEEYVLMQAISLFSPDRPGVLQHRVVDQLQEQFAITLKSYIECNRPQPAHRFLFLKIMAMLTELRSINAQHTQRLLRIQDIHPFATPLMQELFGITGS
Sequence of Cytochrome P450 2D6 (Homo sapiens) (P10635 whole entry, looked up): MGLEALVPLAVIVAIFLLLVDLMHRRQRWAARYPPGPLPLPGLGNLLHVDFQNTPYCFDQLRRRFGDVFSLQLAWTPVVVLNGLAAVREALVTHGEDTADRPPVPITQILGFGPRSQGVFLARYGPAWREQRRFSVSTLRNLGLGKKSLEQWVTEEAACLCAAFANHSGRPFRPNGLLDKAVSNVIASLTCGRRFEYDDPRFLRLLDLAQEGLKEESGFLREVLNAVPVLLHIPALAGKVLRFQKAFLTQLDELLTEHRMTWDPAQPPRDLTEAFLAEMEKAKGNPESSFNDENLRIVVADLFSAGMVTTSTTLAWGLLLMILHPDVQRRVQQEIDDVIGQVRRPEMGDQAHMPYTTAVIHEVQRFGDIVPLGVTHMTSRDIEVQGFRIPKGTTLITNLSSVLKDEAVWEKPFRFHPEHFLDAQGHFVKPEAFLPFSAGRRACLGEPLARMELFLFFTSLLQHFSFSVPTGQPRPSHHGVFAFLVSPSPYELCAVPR
Sequence of Voltage-gated inwardly rectifying potassium channel KCNH2 (Homo sapiens) (Q12809 whole entry, looked up): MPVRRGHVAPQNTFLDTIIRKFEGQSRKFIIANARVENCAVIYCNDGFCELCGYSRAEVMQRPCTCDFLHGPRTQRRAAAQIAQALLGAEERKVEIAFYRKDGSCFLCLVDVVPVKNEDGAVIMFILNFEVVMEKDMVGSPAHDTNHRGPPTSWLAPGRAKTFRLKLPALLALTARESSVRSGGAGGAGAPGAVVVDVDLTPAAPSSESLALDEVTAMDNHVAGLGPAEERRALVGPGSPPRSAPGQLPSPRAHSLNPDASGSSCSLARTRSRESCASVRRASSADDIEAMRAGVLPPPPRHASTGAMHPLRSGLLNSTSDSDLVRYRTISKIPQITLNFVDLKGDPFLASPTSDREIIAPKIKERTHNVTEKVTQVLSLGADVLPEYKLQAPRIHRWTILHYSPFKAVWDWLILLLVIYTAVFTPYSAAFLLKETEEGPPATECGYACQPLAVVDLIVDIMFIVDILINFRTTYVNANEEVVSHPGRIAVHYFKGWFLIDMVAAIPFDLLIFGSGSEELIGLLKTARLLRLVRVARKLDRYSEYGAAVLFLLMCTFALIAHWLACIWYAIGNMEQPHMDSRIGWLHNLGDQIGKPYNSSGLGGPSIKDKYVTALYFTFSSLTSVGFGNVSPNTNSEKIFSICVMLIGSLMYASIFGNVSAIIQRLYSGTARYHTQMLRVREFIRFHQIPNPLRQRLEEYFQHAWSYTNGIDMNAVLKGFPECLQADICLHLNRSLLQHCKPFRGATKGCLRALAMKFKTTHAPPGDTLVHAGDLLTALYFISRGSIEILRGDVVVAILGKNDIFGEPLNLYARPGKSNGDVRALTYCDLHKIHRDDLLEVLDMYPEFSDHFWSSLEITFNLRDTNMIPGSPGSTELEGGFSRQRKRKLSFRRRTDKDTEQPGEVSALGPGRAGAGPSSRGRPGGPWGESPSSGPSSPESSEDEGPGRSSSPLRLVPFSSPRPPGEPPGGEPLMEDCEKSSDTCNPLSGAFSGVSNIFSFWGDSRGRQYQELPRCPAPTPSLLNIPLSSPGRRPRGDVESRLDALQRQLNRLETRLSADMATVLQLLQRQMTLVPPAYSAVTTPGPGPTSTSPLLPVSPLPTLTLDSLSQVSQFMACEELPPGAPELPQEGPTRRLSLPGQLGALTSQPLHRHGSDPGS
Sequence of Nuclear receptor subfamily 1 group I member 2 (Rattus norvegicus) (Q9R1A7 whole entry, looked up): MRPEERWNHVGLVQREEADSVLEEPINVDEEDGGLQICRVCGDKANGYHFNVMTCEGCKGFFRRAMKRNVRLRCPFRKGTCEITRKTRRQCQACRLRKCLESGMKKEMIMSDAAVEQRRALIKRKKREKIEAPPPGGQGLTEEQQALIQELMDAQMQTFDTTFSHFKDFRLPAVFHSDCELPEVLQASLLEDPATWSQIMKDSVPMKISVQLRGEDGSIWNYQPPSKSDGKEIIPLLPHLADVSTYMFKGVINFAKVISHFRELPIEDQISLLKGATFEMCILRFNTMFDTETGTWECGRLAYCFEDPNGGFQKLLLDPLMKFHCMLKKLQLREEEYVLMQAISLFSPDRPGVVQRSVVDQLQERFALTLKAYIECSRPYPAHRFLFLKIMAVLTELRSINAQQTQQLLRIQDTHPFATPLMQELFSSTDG
Sequence of Cytochrome P450 2C19 (Homo sapiens) (P33261 whole entry, looked up): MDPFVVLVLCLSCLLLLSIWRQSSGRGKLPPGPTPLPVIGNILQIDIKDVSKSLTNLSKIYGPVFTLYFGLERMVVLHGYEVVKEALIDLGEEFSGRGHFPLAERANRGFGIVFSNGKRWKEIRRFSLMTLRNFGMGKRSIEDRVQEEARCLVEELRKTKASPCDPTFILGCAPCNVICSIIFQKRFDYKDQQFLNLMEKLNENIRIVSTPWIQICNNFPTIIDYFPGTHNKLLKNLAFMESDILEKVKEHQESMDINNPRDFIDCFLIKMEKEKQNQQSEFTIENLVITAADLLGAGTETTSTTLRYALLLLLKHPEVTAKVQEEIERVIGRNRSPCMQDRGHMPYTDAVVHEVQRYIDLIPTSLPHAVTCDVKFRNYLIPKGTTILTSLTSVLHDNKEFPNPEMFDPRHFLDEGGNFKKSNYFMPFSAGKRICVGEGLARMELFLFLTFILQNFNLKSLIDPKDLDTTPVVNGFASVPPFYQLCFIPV
Sequence of Cytochrome P450 3A4 (Homo sapiens) (P08684 whole entry, looked up): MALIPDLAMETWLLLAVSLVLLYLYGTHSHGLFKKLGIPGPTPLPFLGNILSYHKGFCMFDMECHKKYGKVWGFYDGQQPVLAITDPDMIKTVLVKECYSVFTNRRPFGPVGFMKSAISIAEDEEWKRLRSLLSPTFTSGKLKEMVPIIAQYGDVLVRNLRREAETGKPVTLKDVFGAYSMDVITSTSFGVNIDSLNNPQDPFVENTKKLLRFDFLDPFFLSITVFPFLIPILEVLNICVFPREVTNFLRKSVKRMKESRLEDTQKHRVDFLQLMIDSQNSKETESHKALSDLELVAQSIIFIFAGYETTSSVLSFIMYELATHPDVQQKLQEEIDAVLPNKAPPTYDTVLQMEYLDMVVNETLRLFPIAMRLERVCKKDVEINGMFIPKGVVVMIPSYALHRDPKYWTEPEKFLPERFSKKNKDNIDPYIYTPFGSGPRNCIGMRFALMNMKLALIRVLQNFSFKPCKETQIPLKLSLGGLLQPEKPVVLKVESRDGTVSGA

In the case of `CNC1CCCN(c2c(F)cc3c(=O)c(C(=O)O)cn(C4CC4)c3c2OC)C1` (stereo not given), the Potency entry in [1], in test [2], in test [4], in [5], in [7] and in test [8] was “inactive” throughout. Besides, the Potency result in test [9], in [10], in [11], in test [12] and in test [13] was “inactive” each time. In addition, in test [3], the compound was classed as inactive. Also, in test [6], the max activation is -1.63%.
Turning to `Nc1ccn([C@H]2CS[C@@H](CO)O2)c(=O)n1`, the Potency result in [1], in test [2], in test [14], in test [9], in [10] and in test [11] was “inactive” each time. Further, the Potency result in [12], in [15] and in [13] was “inactive” throughout. Besides, the result in test [3] was inactive. The max activation in [6] is -3.24% and -0.136%.
Regarding `C[C@@H]1[C@H](O)[C@@H](C)/C=C/C=C\C=C\C=C\C=C\C=C\C=C\[C@H](O[C@@H]2O[C@H](C)[C@@H](O)[C@H](N)[C@@H]2O)C[C@@H]2O[C@](O)(C[C@@H](O)C[C@@H](O)[C@H](O)CC[C@@H](O)C[C@@H](O)CC(=O)O[C@H]1C)C[C@H](O)[C@H]2C(=O)O` (stereo in doubt), the Potency result in [2], in test [7], in test [8], in test [9], in test [10] and in test [11] was “inactive” each time. The Potency entry in [15] and in test [13] was “inactive” in each case. The Potency was 61.1 µM (active) in test [14] and 48.6 µM (active) in [4]. Besides, the result in test [3] was inactive. The max activation in [6] is 1.92%.
As to `Cc1ccc(Cl)cc1N`, the Potency entry in [1], in test [2] and in test [4] was “inactive” in each case. Besides, in test [3], the compound was called inactive. For the same compound, the Potency was 55.5 µM (active) in test [5], 36.2 µM (active) in [10] and 10.2 µM (active) in [12].
On to `CN1CCCN(C(c2ccccc2)c2ccc(Cl)cc2)CC1` (stereo not given), for which the Potency in test [1] is 13.3 µM (active); in test [14], 26.6 µM (active); in [4], 23.7 µM (active); in test [9], 0.49 µM (active); in test [15], 1.9 µM (active). The compound was classed as inactive in [3]. The Potency entry in [5], in [10], in test [11] and in [12] was “inactive” each time.
In the case of `CCOC(=O)c1ccc(NC(=O)CN2CCCCC2)cc1`, the Potency entry in [1], in [2], in test [14], in test [4], in [10] and in [15] was “inactive” each time. Further, the Potency entry in [13] is “inactive”. Further, the result in test [3] was inactive. In addition, the Potency was 23.7 µM (active) in [5], 17.4 µM (active) in [9] and 32.3 µM (active) in [12].
Take `Cc1cc([N+](=O)[O-])ccc1N`: the Potency is 53.8 µM (active) in [14]; 33.9 µM (active) in test [4]; 31.3 µM (active) in [9]; 35.1 µM (active) in test [10]; 39.4 µM (active) in test [11]; 3.51 µM (active) in [12]. Further, in test [3], the compound was called inactive. Moreover, the Potency result in test [15] is “inactive”.
Take `CNS(=O)(=O)c1cc(C(=O)N2CCC(CCN3C4CCC3CC(n3c(C)nc5ccccc53)C4)(c3cccc(F)c3)CC2)c(Cl)cc1F` (stereo not given): the compound was called inactive in [3]. Further, the Potency in [4] is 13.7 µM (active); in test [9], 25.2 µM (active); in [10], 63.3 µM (active); in test [11], 17.8 µM (active). For the same compound, the Potency entry in test [5], in test [12] and in test [13] was “inactive” throughout.
As for `CC(C)(O)CCc1ccccc1`, the Potency result in test [1], in test [2], in [14], in test [4], in [5] and in test [9] was “inactive” each time. The Potency entry in [11] and in test [13] was “inactive” each time. Moreover, the compound was called inactive in test [3]. In test [10], the Potency was 71 µM (active).
With `CCN(Cc1cccc(S(=O)(=O)O)c1)c1ccc(C(=C2C=CC(=[N+](CC)Cc3cccc(S(=O)(=O)O)c3)C=C2)c2ccc(O)cc2S(=O)(=O)[O-])cc1`, the Potency in test [1] was 18.6 µM (active); in test [14] it was 18.6 µM (active); in [4], 16.6 µM (active); in test [9], 19.3 µM (active); in test [10] it was 13.6 µM (active); in test [11] it was 6.83 µM (active). In addition, the Potency in [12] was 17.2 µM (active). Further, the Potency entry in test [2] and in test [15] was “inactive” in each case. Also, in test [3], the compound was classed as inactive.
